# Screening data (PubChem BioAssay)
# PfHsp90 yeast 2: inhibits growth of yeast expressing Plasmodium falciparum Hsp90. S. cerevisiae expressing PfHsp90, BacTiter-Glo ATP, 48 h; yeast lacking PDR1 and PDR3 efflux regulators. AID 504621. inhibition, % at 9.4 µM. actives 0.32% (n = 310,000);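 active = every replicate shows inhibition above about 80%, whatever the replicate mean, limit read from the data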;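 note: 0% = DMSO neutral controls and 100% = 20 µM radicicol positive controls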
# tim23-1 inh: tim23-1 yeast growth inhibition. S. cerevisiae tim23-1 growth, BacTiter-Glo luminescence, 24 h. inhibition, % at 20 µM. actives 1.3% (n = 330,000). AID 463212;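 active = growth inhibition of the mutant yeast at or above 50%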;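 note: temperature-sensitive mutant grown at 25 °C; plate controls were DMSO-treated mutant yeast for no effect and medium wells lacking yeast for full effect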
# tim10-1 inh: tim10-1 yeast growth inhibition; S. cerevisiae tim10-1 ts strain growth, BacTiter-Glo, 24 h; inhibition, % at 20 µM; actives 2.2% (n = 330,000); AID 463190;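 active = inhibition of at least 40%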;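 note: mutant grown at 25 °C; 0% = DMSO wells with yeast and 100% = wells holding no yeast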
# TIM10 inh: TIM10 yeast growth inhibition; S. cerevisiae TIM10 strain growth, BacTiter-Glo luminescence, 24 h; inhibition, % at 10 µM; actives 1.4% (n = 330,000);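 active = inhibition of 40% or more at the single tested concentration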;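 note: wild-type TIM10 isogenic control strain grown at permissive 25 °C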
# SKKanGAS inh: inhibitors of SKKanGAS S. pyogenes growth in kanamycin (SK-promoter or general growth effect). inhibition, % at 7.5 µM. AID 1662. BacTiter-Glo, 6 h. actives 1.3% (n = 300,000);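 active = mean replicate score, as percent of positive control median, at least 50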;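 note: strain carries kanamycin resistance gene driven by streptokinase promoter and grows in 40 µg/ml kanamycin; loss of luminescence reflects streptokinase promoter inhibition or plain growth inhibition; 0% = median of DMSO wells and 100% = positive control at its reference dose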
# ATG4B inhibitor: blocks human ATG4B protease cleavage of LC3 substrate; AID 504462; ATG4B cleavage of LC3-PLA2, NBD-HPC fluorescence, 1 h; inhibition, % at 8.33 µM; Q9Y4P1; actives 0.51% (n = 340,000); in the data active = inhibition above about 40%
# Target sequence (Q9Y4P1 whole entry, looked up): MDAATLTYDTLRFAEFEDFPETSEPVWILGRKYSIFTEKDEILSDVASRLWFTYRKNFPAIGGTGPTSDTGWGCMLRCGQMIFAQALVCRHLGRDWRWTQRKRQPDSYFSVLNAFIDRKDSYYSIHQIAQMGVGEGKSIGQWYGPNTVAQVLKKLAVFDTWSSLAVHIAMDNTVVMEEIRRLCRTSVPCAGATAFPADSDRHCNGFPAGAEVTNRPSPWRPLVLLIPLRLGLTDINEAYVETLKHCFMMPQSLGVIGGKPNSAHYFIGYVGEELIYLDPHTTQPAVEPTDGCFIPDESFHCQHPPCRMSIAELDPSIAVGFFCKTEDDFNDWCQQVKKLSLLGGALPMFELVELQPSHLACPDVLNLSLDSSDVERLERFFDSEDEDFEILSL
# tim10-1 conf: tim10-1 yeast growth inhibition, confirmed. shares compounds with tim10-1 inh. S. cerevisiae tim10-1 ts strain growth, BacTiter-Glo, 24 h. inhibition, % at 20 µM. actives 56% (n = 7,400). AID 463213;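 active = inhibition of yeast growth at or above a set limit in either of two repeat tests at 20 µM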;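 note: tim10-1 mutant grown at permissive 25 °C to find synthetic lethal compounds; 0% = DMSO yeast wells and 100% = medium wells without yeast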
# TIM10 conf: TIM10 yeast growth inhibition, confirmed; shares compounds with TIM10 inh; S. cerevisiae tim10 strain growth, BacTiter-Glo luminescence, 24 h; inhibition, % at 10 µM; actives 63% (n = 4,600); AID 463215;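 active = inhibition of yeast growth at or above a set limit in either of two replicates at 10 µM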;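 note: this counterscreen used the strain with wild-type TIM10; 0% = yeast with DMSO and 100% = medium wells lacking yeast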
# tim23-1 confirm: tim23-1 yeast growth inhibition, confirmed. shares compounds with tim23-1 inh. actives 83% (n = 4,400). inhibition, % at 20 µM. S. cerevisiae tim23-1 growth, BacTiter-Glo luminescence, 24 h;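 active = inhibition above about 39% in either of two replicate wells at 20 µM, limit read from the data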;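 note: temperature-sensitive tim23-1 mutant grown at 25 °C; 0% = DMSO wells with yeast and 100% = medium wells without yeast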
# * = called active by the depositor; / = no result given. Only some compounds are listed: those with a hit (about 4.7% of all), similar ones and a draw of the others.
SMILES,PfHsp90 yeast 2,tim23-1 inh,tim10-1 inh,TIM10 inh,SKKanGAS inh,ATG4B inhibitor,tim10-1 conf,TIM10 conf,tim23-1 confirm
COc1cccc(-c2sc3ccc(OC)cc3c2-c2ccc(OCCN3CCCC3)cc2)c1,5.7,70.0*,40.4*,12.0,/,-8.3,37.8*,/,45.5*
N#C/C(=C\c1ccccc1[N+](=O)[O-])C(=O)NCc1ccccc1,3.1,71.0*,49.1*,45.6*,4.7,-0.7,54.5*,50.7*,74.2*
CCN(Cc1ccccc1)C(c1ccccn1)c1nnnn1C1CCCCC1 (stereo not given),16.1,62.0*,41.9*,60.5*,-17.4,-0.8,51.1*,62.0*,64.6*
OC(CN1CCN(c2ccccn2)CC1)Cn1c2ccc(Cl)cc2c2cc(Cl)ccc21 (stereo not given),-0.6,54.9*,47.2*,-28.4,43.5,-8.4,20.9,/,-39.5
N#Cc1c2ccc([N+](=O)[O-])cc2[n+]([O-])n1-c1ccccc1,91.3*,74.6*,61.0*,65.6*,/,/,17.6,66.5*,28.4
O=C(ONC1=NCCCCC1)c1ccc([N+](=O)[O-])cc1,3.5,86.2*,51.6*,83.2*,-7.1,-2.6,34.2*,84.2*,65.5*
COc1ccc(NC(=O)/C(Cl)=C(/Cl)S(=O)Cc2ccccc2)cn1 (stereo not given),119.0*,86.4*,48.6*,69.2*,-21.1,-5.8,33.7*,83.9*,13.9
COc1cc(/C=C/C(=O)c2ccc([N+](=O)[O-])o2)ccc1O,111.7*,95.5*,96.2*,96.6*,72.5*,3.6,97.2*,99.1*,99.2*
Cc1ccc(C(=O)Nn2cnnc2)c(Cl)c1,17.7,1.4,-0.3,9.4,0.9,-3.7,/,/,/
COc1ccc(C2=Nn3c([n+](C)c4ccccc43)SC2)cc1,14.8,26.2,-0.2,33.9,-6.5,-4.5,/,/,/
CC(C)CC1Nc2ncnc(N3CCOCC3)c2N(Cc2ccc(Br)cc2)C1=O (stereo not given),1.9,15.2,14.7,12.8,-1.5,-6.6,/,/,/
CCOCCCNC(=O)/C(C#N)=C/c1ccc(-c2ccc(S(=O)(=O)N3CCOCC3)cc2)o1,2.0,19.8,35.2,11.5,9.0,-18.4,/,/,/
Cc1ccc(NC(=O)c2ccc(=O)[nH]c2)cc1S(=O)(=O)N1CCCCC1,-7.8,0.7,-1.5,-3.0,-6.5,-11.8,/,/,/
O=C(Nc1ccc2c(c1)OCO2)Nc1ccc(Br)cn1,32.8,10.1,2.4,22.2,-9.1,4.4,/,/,/
N#C/C(=C/c1ccc(OCc2ccccc2)cc1)C(=O)NC1CCCCC1,-8.2,2.7,16.6,-10.6,-12.9,-2.7,/,/,/
CCc1nc2sc3ccccc3c(=O)c2c(=O)n1Cc1ccc(OC)cc1,7.7,53.3*,40.1*,17.1,20.0,10.1,30.5*,/,41.2*
CCOc1ccc(CCNC(=O)C2CCN(C(=O)N(C)C)CC2)cc1OCC,38.0,-4.0,-8.5,-11.7,10.6,3.2,/,/,/
CC(=O)n1cc(Nc2ccc([N+](=O)[O-])cc2)c2ccccc21,-5.5,-19.3,3.6,-20.4,26.9,5.2,/,/,/
O=C(Nc1ccc2oc(-c3ccncc3)nc2c1)c1ccc([N+](=O)[O-])o1,-36.6,69.0*,45.4*,52.8*,6.3,-14.0,68.3*,74.9*,78.9*
O=C(NC(=S)Nc1ccccc1N1CCOCC1)c1cccs1,-73.7,59.1*,52.4*,56.9*,5.6,10.9,35.8*,38.1*,59.7*
CC(=O)c1cccc(NC(=O)c2ccc([N+](=O)[O-])o2)c1,-19.7,76.8*,65.4*,46.6*,23.3,-9.5,51.8*,45.9*,72.3*
O=C1Nc2ccccc2/C1=C\C(=O)c1ccccc1,1.1,87.9*,52.1*,81.9*,-1.6,-6.2,51.7*,93.0*,-43.0
CC(C)[C@H](N[C@@H](C)c1ccccc1)c1c(O)ccc2ccccc12,-12.5,50.4*,45.0*,22.3,-0.1,0.5,35.1*,/,40.0*
O=C(/C=C/c1ccc(Cl)cc1Cl)NC(=S)Nc1ccccn1,-25.8,34.7,26.2,12.4,23.9,7.1,/,/,/
CC(C)=NOc1cc(NC(=O)CCl)cc([N+](=O)[O-])c1,-9.7,65.5*,51.6*,30.6,-5.7,-6.4,27.6,/,46.7*
SMILES,PfHsp90 yeast 2,tim23-1 inh,tim10-1 inh,TIM10 inh,SKKanGAS inh,ATG4B inhibitor,tim10-1 conf,TIM10 conf,tim23-1 confirm
CN1CCc2c(OCC(=O)N3N=C(c4cccs4)CC3c3ccc(F)cc3)cccc2C1=O (stereo not given),-15.1,43.2,29.7,40.0,-12.9,-9.1,/,-26.1,/
Cc1nc(Cc2nnc(SCC(=O)N3CCN(c4ccc(O)cc4)CC3)o2)cs1,-6.5,12.6,8.5,-4.0,/,-0.7,/,/,/
CC1=NNC(=O)/C1=C\c1cn(-c2ccccc2)nc1-c1ccc(Cl)cc1,-0.5,89.0*,82.5*,89.4*,65.9*,11.4,71.0*,88.5*,67.5*
Cc1ccc(-c2nnc(N3CCN(C(=O)c4ccco4)CC3)c3ccccc23)cc1,13.4,70.5*,61.1*,53.1*,22.6,5.9,50.2*,-12.4,62.8*
Cc1ccc(C)c(Sc2ccc(NC(=O)CCl)cc2)c1,/,73.5*,57.0*,51.0*,7.9,17.6,55.2*,35.7*,48.8*
COC(=O)c1ccc(/C=C(\C#N)C(=O)NC(C)c2ccccc2)cc1 (stereo not given),-14.6,66.5*,64.3*,61.3*,-2.3,1.5,62.2*,57.5*,58.0*
Cc1nc2c3cnn(-c4ccccc4)c3ncn2n1,32.9,12.0,16.3,8.6,19.5,-9.7,/,/,/
Cc1ccccc1-c1cc(C(=O)Nc2sc(C)c(C)c2C(N)=O)c2ccccc2n1,-12.9,53.7*,42.3*,30.9,47.0,23.0,31.2*,/,41.9*
CCCCCN(C(=O)CCC(=O)OC(C)C(=O)NC1CCCCC1)c1c(N)n(CCCC)c(=O)[nH]c1=O (stereo not given),/,-13.0,-17.6,7.2,4.3,-3.7,/,/,/
COc1ccccc1/C=C/CN1CCN(c2ccccc2)CC1,7.5,2.9,8.0,-9.8,-1.4,-22.5,/,/,/
c1ccc(-n2ncc3c(NCc4ccc5c(c4)OCO5)ncnc32)cc1,2.3,-0.7,-9.2,3.2,-7.9,-9.4,/,/,/
O=C1N2c3ccccc3CCc3cccc(c32)C1(O)C(F)(F)F (stereo not given),-2.0,50.5*,47.2*,29.6,-3.1,8.0,43.5*,/,54.8*
COC(=O)C1=C(C)N(c2cc(C)cc(C)c2)/C(=C/c2ccco2)C1=O,0.5,54.1*,55.4*,39.4,-7.5,9.7,28.1,/,50.0*
Cc1cc2c(C)nc(-c3ccccc3)nc2o1,18.9,4.7,15.3,11.6,-4.6,-0.3,/,/,/
